Reference: article PMC7862700, “An all-to-all approach to the identification of sequence-specific readers for epigenetic DNA modifications on cytosine”

Experiments:
Assay in all cases: DAPPL (digital affinity profiling via proximity ligation, sequencing); 10 mM Tris-HCl pH 7.5, 50 mM NaCl, 1 mM DTT, 4% glycerol, room temperature, 30 min; GST-TFs on glutathione beads, 16-mer random dsDNA library, 0.1% formaldehyde crosslink after washing; high values mean tight binding
FLI1 = biological target: T1, FLI1 (Homo sapiens, UniProt Q01543 1-452); settings: protein: recombinant; tags: N-terminal GST; dsDNA, one strand shown
T1 sequence: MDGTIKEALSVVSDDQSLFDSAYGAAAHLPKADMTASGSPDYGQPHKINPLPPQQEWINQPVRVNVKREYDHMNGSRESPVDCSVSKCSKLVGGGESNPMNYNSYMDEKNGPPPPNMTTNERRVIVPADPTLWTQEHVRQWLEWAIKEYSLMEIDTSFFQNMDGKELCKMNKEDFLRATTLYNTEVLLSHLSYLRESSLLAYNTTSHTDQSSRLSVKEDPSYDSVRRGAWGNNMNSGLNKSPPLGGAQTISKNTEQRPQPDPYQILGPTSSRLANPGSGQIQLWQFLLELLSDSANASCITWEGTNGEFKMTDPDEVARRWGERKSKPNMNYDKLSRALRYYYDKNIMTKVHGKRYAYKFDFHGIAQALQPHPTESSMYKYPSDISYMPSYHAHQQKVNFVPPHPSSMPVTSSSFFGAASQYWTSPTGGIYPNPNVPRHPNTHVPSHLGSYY
Procedure, shortened: (§1)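 Pools were built from human transcription factors expressed in yeast as GST fusions, captured on glutathione beads and DNA-barcoded, along with a tag-only sample. Incubation with 200 nmole of a 16-mer random double-stranded DNA library lasted 30 min at room temperature in Tris/NaCl/DTT/glycerol buffer, and was followed by washing, 0.1% formaldehyde crosslinking, proximity ligation, PCR amplification and Illumina NextSeq500 sequencing. Binding signal is the quotient of each hexamer's read frequency for a factor and its frequency for the tag-only sample.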

ELK1 = biological target: T2, ELK1 (Homo sapiens, UniProt P19419 1-428); settings: protein: recombinant; tags: N-terminal GST; dsDNA, one strand shown
T2 sequence: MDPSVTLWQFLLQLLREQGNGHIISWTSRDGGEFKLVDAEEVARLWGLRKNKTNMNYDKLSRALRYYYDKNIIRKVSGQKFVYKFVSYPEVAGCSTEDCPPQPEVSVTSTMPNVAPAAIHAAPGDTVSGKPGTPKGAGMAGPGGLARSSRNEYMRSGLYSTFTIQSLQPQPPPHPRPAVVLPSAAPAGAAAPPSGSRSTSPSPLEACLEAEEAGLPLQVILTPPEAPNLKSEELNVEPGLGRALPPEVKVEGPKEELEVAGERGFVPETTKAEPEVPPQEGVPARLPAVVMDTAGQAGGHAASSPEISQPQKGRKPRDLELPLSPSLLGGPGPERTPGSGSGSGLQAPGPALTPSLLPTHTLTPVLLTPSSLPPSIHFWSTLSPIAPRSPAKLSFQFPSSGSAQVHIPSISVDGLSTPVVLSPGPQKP
Procedure, shortened: as §1

GABPA = biological target: T3, GABPA (Homo sapiens, UniProt Q06546 1-454); settings: protein: recombinant; tags: N-terminal GST; dsDNA, one strand shown
T3 sequence: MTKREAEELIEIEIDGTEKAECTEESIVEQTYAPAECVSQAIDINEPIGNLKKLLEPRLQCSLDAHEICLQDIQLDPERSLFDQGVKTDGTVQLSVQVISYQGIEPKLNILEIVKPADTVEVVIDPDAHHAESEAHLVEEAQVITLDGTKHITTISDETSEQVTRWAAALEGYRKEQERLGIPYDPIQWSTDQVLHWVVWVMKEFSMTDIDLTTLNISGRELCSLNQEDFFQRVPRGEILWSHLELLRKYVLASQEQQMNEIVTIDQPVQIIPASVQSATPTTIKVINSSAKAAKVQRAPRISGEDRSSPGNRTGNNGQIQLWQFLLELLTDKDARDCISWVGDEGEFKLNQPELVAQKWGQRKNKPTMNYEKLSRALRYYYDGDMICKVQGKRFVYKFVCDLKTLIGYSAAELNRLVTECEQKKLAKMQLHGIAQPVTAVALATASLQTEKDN
Procedure, shortened: as §1

ERG = biological target: T4, ERG (Homo sapiens, UniProt P11308 1-479); settings: protein: recombinant; tags: N-terminal GST; dsDNA, one strand shown
T4 sequence: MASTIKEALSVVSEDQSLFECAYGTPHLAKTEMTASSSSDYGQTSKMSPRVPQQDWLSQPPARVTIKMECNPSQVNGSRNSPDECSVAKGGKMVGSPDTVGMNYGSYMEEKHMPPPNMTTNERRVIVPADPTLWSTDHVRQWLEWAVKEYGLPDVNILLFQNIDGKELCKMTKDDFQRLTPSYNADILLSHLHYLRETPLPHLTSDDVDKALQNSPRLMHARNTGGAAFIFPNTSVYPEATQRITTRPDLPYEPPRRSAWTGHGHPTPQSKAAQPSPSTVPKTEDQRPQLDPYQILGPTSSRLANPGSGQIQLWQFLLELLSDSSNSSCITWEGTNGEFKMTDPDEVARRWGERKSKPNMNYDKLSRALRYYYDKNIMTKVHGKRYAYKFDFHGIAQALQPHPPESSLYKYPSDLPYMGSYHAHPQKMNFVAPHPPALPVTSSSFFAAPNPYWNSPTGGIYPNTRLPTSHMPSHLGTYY
Procedure, shortened: as §1

ELF1 = ELF1 (Homo sapiens, UniProt P32519 1-619); settings: protein: recombinant; tags: N-terminal GST; dsDNA, one strand shown
Procedure, shortened: as §1

EHF = biological target: T5, EHF (Homo sapiens, UniProt Q9NZC4 1-300); settings: protein: recombinant; tags: N-terminal GST; dsDNA, one strand shown
T5 sequence: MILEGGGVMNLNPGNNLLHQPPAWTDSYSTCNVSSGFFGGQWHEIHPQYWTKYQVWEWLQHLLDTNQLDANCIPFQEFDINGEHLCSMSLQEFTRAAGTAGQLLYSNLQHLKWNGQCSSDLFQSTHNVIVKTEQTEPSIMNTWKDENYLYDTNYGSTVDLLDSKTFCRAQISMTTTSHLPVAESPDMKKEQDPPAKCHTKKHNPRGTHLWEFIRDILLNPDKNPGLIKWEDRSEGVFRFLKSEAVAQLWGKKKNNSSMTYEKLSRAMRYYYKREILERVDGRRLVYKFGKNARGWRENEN
Procedure, shortened: as §1

SPI1 = SPI1 (Homo sapiens, UniProt P17947 1-270); settings: protein: recombinant; tags: N-terminal GST; dsDNA, one strand shown
Procedure, shortened: as §1

SPIB = SPIB (Homo sapiens, UniProt Q01892 1-262); settings: protein: recombinant; tags: N-terminal GST; dsDNA, one strand shown
Procedure, shortened: as §1

ELK3 = biological target: T6, ELK3 (Homo sapiens, UniProt P41970 1-407); settings: protein: recombinant; tags: N-terminal GST; dsDNA, one strand shown
T6 sequence: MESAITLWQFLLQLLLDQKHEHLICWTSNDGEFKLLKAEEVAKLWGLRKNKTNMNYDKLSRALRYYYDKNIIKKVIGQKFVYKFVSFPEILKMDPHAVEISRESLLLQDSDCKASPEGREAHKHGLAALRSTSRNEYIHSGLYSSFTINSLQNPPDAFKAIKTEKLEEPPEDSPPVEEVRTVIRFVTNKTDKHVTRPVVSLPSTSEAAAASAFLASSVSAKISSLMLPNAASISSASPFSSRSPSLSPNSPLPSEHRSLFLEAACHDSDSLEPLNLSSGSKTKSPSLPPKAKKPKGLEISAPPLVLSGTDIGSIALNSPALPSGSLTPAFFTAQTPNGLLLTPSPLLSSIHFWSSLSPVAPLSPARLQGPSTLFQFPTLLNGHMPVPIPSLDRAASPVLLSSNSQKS
Procedure, shortened: as §1

FEV = biological target: T7, FEV (Homo sapiens, UniProt Q99581 1-238); settings: protein: recombinant; tags: N-terminal GST; dsDNA, one strand shown
T7 sequence: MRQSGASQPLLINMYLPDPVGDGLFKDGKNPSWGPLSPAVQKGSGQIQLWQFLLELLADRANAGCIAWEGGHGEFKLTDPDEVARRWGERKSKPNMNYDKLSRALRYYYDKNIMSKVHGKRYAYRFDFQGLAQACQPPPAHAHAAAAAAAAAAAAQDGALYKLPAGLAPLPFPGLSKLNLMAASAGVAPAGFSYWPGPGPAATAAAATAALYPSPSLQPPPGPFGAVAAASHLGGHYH
Procedure, shortened: as §1

ETV5 = ETV5 (Homo sapiens, UniProt P41161 1-510); settings: protein: recombinant; tags: N-terminal GST; dsDNA, one strand shown
Procedure, shortened: as §1

HSF1 = HSF1 (Homo sapiens, UniProt Q00613 1-529); settings: protein: recombinant; tags: N-terminal GST; chain copies: 3; dsDNA, one strand shown
Procedure, shortened: as §1

SPIC = biological target: T8, SPIC (Homo sapiens, UniProt Q8N5J4 1-248); settings: protein: recombinant; tags: N-terminal GST; dsDNA, one strand shown
T8 sequence: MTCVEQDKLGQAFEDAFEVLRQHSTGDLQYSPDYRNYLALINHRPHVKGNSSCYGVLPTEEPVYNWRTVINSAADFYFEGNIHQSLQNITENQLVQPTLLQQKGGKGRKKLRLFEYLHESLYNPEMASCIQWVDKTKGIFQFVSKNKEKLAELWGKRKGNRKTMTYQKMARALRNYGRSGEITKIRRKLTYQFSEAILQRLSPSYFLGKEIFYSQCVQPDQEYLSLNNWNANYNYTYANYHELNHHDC
Procedure, shortened: as §1

ELF4 = ELF4 (Homo sapiens, UniProt Q99607 1-663); settings: protein: recombinant; tags: N-terminal GST; dsDNA, one strand shown
Procedure, shortened: as §1

ELK4 = biological target: T9, ELK4 (Homo sapiens, UniProt P28324-2 1-405); settings: protein: recombinant; tags: N-terminal GST; dsDNA, one strand shown
T9 sequence: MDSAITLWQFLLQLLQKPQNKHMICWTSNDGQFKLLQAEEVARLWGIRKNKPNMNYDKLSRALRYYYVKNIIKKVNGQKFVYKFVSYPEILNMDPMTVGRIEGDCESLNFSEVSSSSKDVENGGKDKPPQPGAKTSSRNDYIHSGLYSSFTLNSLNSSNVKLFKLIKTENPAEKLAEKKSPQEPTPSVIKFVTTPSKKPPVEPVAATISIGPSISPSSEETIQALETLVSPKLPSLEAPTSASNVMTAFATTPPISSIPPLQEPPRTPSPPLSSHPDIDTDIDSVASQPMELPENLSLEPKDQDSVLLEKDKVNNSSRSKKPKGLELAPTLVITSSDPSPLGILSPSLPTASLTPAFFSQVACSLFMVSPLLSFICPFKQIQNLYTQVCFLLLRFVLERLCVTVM
Procedure, shortened: as §1

ETV2 = biological target: T10, ETV2 (Homo sapiens, UniProt O00321 1-342); settings: protein: recombinant; tags: N-terminal GST; dsDNA, one strand shown
T10 sequence: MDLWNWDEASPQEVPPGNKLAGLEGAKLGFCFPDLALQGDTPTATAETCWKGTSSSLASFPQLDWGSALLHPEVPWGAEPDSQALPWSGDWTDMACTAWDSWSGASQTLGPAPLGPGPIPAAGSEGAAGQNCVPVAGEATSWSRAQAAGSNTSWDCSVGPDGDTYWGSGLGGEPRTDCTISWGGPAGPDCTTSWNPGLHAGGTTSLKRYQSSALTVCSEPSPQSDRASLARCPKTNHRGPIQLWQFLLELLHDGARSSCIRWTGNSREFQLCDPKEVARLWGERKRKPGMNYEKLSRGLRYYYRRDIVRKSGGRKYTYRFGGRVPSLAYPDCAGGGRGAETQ
Procedure, shortened: as §1

ELF3 = biological target: T11, ELF3 (Homo sapiens, UniProt P78545 1-371); settings: protein: recombinant; tags: N-terminal GST; dsDNA, one strand shown
T11 sequence: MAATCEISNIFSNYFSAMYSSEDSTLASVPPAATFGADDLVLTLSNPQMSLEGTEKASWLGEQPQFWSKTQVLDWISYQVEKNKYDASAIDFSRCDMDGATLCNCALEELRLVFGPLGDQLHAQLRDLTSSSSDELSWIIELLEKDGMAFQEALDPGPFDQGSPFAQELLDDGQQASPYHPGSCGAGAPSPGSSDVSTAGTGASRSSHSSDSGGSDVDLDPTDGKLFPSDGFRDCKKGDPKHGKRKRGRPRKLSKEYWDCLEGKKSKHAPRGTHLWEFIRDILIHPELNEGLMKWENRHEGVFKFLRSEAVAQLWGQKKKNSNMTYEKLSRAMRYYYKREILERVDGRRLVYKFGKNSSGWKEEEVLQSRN
Procedure, shortened: as §1

ETV1 = ETV1 (Homo sapiens, UniProt P50549 1-477); settings: protein: recombinant; tags: N-terminal GST; dsDNA, one strand shown
Procedure, shortened: as §1

Chain of ELF1 (P32519 whole entry): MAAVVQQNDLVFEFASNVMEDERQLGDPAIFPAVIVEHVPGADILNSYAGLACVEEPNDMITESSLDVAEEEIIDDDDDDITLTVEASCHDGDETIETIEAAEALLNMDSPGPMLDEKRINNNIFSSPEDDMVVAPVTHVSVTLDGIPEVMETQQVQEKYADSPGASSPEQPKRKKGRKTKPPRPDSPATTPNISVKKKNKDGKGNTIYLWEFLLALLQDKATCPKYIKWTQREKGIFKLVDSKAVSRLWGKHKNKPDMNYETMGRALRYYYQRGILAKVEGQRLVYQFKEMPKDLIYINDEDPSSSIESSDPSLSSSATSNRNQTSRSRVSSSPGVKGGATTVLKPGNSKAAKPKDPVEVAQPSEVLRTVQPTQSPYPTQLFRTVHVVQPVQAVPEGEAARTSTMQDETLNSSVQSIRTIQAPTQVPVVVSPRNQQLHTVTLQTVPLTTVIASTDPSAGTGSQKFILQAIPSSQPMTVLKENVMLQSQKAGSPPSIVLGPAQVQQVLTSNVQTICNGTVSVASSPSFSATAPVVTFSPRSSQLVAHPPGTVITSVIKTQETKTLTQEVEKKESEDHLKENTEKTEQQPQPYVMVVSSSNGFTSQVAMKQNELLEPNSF
Chain of ETV1 (P50549 whole entry): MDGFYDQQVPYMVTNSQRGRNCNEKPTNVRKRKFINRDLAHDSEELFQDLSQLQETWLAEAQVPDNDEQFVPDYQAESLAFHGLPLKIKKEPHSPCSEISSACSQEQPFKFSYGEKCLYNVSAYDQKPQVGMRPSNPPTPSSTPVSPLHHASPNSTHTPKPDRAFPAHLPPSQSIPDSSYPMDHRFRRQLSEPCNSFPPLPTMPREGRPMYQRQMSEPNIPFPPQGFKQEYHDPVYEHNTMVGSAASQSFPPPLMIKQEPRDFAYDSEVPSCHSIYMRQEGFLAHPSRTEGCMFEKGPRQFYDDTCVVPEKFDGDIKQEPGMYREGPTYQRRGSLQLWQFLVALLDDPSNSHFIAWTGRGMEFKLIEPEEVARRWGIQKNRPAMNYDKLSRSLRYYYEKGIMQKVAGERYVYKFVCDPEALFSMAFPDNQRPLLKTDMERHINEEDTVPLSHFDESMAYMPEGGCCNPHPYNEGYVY
Chain of SPIB (Q01892 whole entry): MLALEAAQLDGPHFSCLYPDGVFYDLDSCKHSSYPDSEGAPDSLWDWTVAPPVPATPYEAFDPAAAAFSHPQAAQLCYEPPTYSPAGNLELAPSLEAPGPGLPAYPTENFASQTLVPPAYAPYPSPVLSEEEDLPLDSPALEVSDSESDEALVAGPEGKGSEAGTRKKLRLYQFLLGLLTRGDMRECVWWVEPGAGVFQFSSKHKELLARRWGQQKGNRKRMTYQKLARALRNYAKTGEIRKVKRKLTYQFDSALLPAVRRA
Chain of ELF4 (Q99607 whole entry): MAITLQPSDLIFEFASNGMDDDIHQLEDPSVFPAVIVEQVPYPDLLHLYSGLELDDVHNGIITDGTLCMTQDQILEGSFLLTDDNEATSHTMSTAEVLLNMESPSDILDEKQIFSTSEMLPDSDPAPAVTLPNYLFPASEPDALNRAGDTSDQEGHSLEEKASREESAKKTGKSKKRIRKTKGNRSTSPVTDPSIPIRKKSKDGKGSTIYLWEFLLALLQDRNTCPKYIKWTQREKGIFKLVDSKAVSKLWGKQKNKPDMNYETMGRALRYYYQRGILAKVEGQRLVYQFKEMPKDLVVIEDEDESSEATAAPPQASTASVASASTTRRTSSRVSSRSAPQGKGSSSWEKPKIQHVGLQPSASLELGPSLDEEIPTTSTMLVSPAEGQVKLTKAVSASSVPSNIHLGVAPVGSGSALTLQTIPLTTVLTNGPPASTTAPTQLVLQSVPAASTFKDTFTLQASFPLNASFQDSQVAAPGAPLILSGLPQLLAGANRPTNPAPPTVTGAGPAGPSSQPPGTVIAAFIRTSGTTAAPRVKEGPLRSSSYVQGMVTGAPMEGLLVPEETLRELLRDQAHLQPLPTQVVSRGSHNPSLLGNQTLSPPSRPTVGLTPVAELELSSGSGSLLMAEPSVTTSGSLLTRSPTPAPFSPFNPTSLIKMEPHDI
Chain of ETV5 (P41161 whole entry): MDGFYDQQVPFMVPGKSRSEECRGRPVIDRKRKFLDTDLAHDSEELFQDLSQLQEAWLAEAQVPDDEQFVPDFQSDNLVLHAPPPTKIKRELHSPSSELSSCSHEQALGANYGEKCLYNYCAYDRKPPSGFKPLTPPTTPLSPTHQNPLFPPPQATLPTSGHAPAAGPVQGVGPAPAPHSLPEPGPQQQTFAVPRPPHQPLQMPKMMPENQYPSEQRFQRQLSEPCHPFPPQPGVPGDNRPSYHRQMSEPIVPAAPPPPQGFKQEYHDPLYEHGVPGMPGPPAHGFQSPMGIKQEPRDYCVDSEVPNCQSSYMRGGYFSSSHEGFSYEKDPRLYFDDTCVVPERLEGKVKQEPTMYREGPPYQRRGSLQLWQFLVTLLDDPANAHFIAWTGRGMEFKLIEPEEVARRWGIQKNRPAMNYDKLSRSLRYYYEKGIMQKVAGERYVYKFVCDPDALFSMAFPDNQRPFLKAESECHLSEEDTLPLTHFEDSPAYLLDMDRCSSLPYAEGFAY
Chain of HSF1 (Q00613 whole entry): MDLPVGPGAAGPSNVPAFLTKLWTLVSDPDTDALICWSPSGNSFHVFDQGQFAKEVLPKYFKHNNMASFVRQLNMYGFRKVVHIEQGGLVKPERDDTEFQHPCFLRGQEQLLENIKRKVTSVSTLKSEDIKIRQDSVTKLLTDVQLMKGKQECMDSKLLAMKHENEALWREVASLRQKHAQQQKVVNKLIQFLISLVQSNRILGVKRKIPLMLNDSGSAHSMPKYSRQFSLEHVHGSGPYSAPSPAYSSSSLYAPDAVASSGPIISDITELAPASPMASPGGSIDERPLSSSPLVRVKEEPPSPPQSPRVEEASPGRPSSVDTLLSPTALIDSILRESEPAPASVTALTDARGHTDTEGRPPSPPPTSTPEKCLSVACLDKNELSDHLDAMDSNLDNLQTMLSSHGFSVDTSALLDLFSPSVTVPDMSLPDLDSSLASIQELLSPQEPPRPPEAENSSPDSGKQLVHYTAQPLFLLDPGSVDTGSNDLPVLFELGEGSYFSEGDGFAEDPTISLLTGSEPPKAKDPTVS

AACGAC was tested. Which binding signal (FLI1) did it give?
Its binding signal is 1.14 fold enrichment (6-mer frequency, TF over GST control).

What about the binding signal (ELK1) of the same sequence?
Its binding signal is 1.19 fold enrichment (6-mer frequency, TF over GST control).

And the binding signal (GABPA)?
Its binding signal is 1.18 fold enrichment (6-mer frequency, TF over GST control).

And the binding signal (ERG)?
The binding signal was 1.14 fold enrichment (6-mer frequency, TF over GST control).

What about the binding signal (ELF1) of the same sequence?
Its binding signal is 1.09 fold enrichment (6-mer frequency, TF over GST control).

What about the binding signal (EHF) of the same sequence?
The binding signal was 1.1 fold enrichment (6-mer frequency, TF over GST control).

And the binding signal (SPI1)?
The binding signal was 1.12 fold enrichment (6-mer frequency, TF over GST control).

And the binding signal (SPIB)?
Its binding signal is 1.04 fold enrichment (6-mer frequency, TF over GST control).

And the binding signal (ELK3)?
The binding signal was 1.06 fold enrichment (6-mer frequency, TF over GST control).

And the binding signal (FEV)?
Its binding signal is 1.16 fold enrichment (6-mer frequency, TF over GST control).

What about the binding signal (ETV5) of the same sequence?
Its binding signal is 1.14 fold enrichment (6-mer frequency, TF over GST control).

And the binding signal (HSF1)?
Its binding signal is 1.01 fold enrichment (6-mer frequency, TF over GST control).

What about the binding signal (SPIC) of the same sequence?
Its binding signal is 1.04 fold enrichment (6-mer frequency, TF over GST control).

What about the binding signal (ELF4) of the same sequence?
Its binding signal is 1.18 fold enrichment (6-mer frequency, TF over GST control).

What about the binding signal (ELK4) of the same sequence?
The binding signal was 1.03 fold enrichment (6-mer frequency, TF over GST control).

And the binding signal (ETV2)?
Its binding signal is 1.04 fold enrichment (6-mer frequency, TF over GST control).

What about the binding signal (ELF3) of the same sequence?
The binding signal was 1.02 fold enrichment (6-mer frequency, TF over GST control).

What about the binding signal (ETV1) of the same sequence?
The binding signal was 1.15 fold enrichment (6-mer frequency, TF over GST control).
